Experimental data reported in the supplement of paper PMC11001985.
Values without a mark were called inactive.

Each target was assayed with C#CCNC(=O)CCSSCCC(=O)NCCc1ccc(C=O)c(C=O)c1 (assay: lysine labeling ratio R10:1 (500 µM / 50 µM probe), SILAC-ABPP in living cells; higher = lower intrinsic lysine reactivity toward the probe, active = 2 or less). Conditions: HeLa; probe concentrations 500 vs 50 µM.
Outline: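 Living SILAC light and heavy HeLa cells in PBS at room temperature were treated with an alkyne-tagged, disulfide-linked lysine probe at 50 µM or 500 µM, with forward and reverse label swaps. The mixed lysates were clicked to biotin-azide, digested with trypsin, captured on neutravidin, released with DTT, alkylated and run by LC-MS/MS on a TIMS-TOF Pro. R for each lysine is the filtered median high-probe/low-probe MS1 peptide ratio, taken again as the median over forward and reverse replicates. Any value above 20 is set to 20.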

UniProt P0C0S5, sequence (P0C0S5 whole entry): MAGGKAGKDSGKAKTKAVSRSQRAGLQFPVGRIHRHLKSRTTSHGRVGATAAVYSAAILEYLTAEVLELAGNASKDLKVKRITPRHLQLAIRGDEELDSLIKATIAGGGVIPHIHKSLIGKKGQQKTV
UniProt P10599, sequence (P10599 whole entry): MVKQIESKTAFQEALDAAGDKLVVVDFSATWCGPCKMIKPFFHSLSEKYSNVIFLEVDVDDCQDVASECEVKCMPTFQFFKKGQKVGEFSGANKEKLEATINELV
UniProt Q06830, sequence (Q06830 whole entry): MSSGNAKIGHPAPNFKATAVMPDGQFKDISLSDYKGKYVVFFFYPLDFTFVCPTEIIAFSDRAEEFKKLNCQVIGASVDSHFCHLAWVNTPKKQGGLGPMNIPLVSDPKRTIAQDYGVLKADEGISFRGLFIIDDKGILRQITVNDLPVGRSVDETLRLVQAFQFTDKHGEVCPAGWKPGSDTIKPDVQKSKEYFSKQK

For “TNPO1 (lysine site: K889) (UniProt Q92973)”, the “lysine labeling ratio R10:1” value was 1.09 (active).
With UniProt P0C0S5 (lysine site: K16) the “lysine labeling ratio R10:1” value was 1.12 (active).
UniProt Q4KMG0 (lysine site: K149) was tested, and the “lysine labeling ratio R10:1” value was 1.47 (active).
“PSMA4 (lysine site: K210) (UniProt P25789)” was tested, and the “lysine labeling ratio R10:1” value was 1.69 (active).
For “FLNB (lysine site: K976) (UniProt O75369)”, the “lysine labeling ratio R10:1” value was 1.86 (active).
“ARL6IP5 (lysine site: K31) (UniProt O75915)” was tested, and the “lysine labeling ratio R10:1” value was 0.953 (active).
With “PDIA3 (lysine site: K129) (UniProt P30101)” the “lysine labeling ratio R10:1” value was 1.94 (active).
For “HSPG2 (lysine site: K1414) (UniProt P98160)”, the “lysine labeling ratio R10:1” value was 1.42 (active).
With “RPL10A (lysine site: K212) (UniProt P62906)” the “lysine labeling ratio R10:1” value was 1.53 (active).
With UniProt Q15149 (lysine site: K4480) the “lysine labeling ratio R10:1” value was 1.74 (active).
“HSPE1 (lysine site: K86) (UniProt P61604)” was tested, and the “lysine labeling ratio R10:1” value was 1.85 (active).
For “CDCP1 (lysine site: K454) (UniProt Q9H5V8)”, the “lysine labeling ratio R10:1” value was 1.89 (active).

Going from “ACTN4 (lysine site: K632) (UniProt O43707)” to “YBX1 (lysine site: K170) (UniProt P67809)”, the “lysine labeling ratio R10:1” value rises from 4.35 to 9.44.

First: LRP6 (lysine site: K1053) (UniProt O75581)
Second: UniProt Q9Y653 (lysine site: K107)
The “lysine labeling ratio R10:1” value of the first is higher: 2.76 for the first, 2.31 for the second.

Going from “THBS1 (lysine site: K201) (UniProt P07996)” to “CD109 (lysine site: K494) (UniProt Q6YHK3)”, the “lysine labeling ratio R10:1” value rises from 3.89 to 8.05.

First: VIM (lysine site: K334) (UniProt P08670)
Second: CACNA2D1 (lysine site: K586) (UniProt P54289)
The “lysine labeling ratio R10:1” value of the first is higher: 5.58 for the first, 2.9 for the second.

First: SQSTM1 (lysine site: K13) (UniProt Q13501)
Second: PTGFRN (lysine site: K435) (UniProt Q9P2B2)
The “lysine labeling ratio R10:1” value of the first is higher: 7.96 for the first, 5.47 for the second.

First: UniProt Q15149 (lysine site: K1975)
Sequence (Q15149 whole entry): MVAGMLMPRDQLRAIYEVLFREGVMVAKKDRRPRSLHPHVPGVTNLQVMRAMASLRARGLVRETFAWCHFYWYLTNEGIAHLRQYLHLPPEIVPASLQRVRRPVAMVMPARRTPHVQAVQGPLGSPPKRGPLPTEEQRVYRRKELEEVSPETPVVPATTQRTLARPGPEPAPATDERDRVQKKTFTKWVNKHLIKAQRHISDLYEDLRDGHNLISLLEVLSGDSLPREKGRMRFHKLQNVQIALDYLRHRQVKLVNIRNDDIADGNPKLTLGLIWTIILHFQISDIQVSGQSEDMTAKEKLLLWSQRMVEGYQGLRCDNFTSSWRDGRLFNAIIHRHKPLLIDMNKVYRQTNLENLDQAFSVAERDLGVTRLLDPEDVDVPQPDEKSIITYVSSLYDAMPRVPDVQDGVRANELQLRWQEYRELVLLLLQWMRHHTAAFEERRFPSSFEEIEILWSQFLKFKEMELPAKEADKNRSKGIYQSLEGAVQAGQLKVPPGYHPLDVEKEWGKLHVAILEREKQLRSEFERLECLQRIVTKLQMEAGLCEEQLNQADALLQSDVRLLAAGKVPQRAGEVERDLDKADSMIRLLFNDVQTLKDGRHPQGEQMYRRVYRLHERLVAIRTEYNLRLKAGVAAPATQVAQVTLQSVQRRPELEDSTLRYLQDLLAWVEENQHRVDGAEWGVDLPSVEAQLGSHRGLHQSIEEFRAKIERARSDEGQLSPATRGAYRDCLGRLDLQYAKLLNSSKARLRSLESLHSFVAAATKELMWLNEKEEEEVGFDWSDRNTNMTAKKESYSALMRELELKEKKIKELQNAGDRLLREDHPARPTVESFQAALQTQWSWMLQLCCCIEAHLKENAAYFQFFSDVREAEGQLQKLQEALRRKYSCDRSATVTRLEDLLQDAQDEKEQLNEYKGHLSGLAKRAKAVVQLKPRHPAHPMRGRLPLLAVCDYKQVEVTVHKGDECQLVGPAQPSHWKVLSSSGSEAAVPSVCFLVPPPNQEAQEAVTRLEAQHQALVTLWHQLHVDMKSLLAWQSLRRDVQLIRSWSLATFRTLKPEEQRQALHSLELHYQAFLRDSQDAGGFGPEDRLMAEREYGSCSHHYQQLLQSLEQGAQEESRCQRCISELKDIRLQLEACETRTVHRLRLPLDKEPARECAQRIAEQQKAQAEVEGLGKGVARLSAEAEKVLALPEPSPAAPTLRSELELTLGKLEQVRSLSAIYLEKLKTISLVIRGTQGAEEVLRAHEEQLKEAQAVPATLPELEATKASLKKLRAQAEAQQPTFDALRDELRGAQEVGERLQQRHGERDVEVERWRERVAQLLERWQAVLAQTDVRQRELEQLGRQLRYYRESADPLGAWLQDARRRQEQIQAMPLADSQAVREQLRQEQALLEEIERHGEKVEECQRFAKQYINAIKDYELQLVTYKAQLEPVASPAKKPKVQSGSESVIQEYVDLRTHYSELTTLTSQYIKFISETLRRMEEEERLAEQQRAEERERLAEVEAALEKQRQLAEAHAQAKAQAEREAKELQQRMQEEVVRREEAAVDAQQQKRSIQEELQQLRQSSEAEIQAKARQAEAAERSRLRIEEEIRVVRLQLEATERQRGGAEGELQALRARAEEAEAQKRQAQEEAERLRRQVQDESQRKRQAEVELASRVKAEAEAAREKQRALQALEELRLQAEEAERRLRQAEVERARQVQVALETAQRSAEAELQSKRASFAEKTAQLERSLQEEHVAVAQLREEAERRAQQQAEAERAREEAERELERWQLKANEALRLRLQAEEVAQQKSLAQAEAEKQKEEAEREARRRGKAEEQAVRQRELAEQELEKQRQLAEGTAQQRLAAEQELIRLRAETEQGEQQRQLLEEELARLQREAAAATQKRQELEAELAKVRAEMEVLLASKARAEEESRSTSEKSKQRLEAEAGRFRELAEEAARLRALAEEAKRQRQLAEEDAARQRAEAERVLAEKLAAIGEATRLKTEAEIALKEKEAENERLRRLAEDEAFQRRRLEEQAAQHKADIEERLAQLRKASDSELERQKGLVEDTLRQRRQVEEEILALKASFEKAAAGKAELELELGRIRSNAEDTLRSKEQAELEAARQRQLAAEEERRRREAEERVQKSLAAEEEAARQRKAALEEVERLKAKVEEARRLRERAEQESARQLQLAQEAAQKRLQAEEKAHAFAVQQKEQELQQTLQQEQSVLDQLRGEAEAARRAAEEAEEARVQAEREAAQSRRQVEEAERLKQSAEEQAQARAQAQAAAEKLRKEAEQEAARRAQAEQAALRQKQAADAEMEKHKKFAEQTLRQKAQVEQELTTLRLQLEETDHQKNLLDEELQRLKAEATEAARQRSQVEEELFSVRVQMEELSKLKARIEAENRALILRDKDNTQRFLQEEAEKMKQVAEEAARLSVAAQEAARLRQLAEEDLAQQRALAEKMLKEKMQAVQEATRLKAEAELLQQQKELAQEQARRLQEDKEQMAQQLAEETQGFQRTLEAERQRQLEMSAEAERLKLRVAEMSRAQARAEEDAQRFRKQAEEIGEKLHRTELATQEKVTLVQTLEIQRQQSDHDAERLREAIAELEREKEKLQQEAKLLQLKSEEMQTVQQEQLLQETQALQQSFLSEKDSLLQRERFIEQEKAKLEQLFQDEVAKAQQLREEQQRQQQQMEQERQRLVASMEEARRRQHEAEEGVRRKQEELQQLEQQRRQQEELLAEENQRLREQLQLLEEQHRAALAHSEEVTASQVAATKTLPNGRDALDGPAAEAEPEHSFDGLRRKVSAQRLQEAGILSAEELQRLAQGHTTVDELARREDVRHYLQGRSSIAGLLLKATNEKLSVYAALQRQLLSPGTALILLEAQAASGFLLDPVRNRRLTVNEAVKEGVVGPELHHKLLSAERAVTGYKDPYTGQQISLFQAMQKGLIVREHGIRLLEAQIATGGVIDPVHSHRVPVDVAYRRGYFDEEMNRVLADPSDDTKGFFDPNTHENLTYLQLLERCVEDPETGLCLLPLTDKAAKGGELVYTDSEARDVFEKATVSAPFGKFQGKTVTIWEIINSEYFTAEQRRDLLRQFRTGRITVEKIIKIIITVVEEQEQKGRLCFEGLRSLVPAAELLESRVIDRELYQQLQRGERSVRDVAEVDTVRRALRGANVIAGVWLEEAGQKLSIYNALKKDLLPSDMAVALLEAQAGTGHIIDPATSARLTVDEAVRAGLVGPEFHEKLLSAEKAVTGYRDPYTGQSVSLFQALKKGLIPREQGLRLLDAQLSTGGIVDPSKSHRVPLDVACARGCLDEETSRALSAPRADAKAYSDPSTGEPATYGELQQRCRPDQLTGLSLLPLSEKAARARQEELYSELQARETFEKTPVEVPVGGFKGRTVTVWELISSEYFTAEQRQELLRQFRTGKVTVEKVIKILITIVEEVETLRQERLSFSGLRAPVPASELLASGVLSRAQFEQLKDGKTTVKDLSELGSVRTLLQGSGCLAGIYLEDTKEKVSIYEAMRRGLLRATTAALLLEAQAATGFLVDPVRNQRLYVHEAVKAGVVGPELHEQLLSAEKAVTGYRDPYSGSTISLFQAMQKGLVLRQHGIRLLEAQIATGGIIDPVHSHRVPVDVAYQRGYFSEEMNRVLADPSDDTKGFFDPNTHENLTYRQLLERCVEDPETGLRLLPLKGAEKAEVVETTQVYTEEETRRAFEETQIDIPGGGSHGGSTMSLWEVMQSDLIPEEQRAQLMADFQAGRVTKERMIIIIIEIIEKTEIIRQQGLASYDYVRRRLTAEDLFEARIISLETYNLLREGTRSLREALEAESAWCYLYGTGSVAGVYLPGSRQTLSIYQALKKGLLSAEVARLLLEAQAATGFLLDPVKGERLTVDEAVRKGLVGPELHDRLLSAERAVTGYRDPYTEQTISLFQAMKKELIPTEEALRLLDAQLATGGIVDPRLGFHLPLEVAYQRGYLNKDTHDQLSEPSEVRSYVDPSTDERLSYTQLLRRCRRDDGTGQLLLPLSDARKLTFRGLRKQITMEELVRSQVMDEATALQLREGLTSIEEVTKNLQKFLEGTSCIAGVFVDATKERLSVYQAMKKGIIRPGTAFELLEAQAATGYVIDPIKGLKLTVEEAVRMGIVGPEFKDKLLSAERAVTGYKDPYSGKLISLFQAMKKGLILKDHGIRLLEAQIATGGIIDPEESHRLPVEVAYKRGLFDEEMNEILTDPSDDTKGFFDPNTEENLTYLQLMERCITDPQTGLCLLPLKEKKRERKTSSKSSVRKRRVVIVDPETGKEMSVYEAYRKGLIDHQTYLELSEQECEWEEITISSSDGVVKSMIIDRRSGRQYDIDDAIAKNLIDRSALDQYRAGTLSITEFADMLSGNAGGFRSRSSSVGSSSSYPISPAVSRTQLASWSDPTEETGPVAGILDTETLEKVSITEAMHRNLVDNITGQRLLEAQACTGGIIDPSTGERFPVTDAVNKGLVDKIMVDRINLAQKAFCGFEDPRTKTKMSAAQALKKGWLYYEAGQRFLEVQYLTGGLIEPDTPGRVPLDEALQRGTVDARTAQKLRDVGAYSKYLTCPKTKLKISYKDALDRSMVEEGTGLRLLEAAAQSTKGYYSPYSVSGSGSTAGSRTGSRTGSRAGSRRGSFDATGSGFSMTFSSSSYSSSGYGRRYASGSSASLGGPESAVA
Second: S100A4 (lysine site: K48) (UniProt P26447)
The “lysine labeling ratio R10:1” value of the first is higher: 5.68 for the first, 5.05 for the second.

Compared with “L1CAM (lysine site: K62) (UniProt P32004)”, “FN1 (lysine site: K2072) (UniProt P02751)” is higher in “lysine labeling ratio R10:1” value: 2.25 for the first, 9.06 for the second.

Compared with UniProt P61160 (lysine site: K381), “TKT (lysine site: K352) (UniProt P29401)” is higher in “lysine labeling ratio R10:1” value: 2.7 for the first, 6 for the second.

Compared with “DDX5 (lysine site: K80) (UniProt P17844)”, “PTGFRN (lysine site: K579) (UniProt Q9P2B2)” is lower in “lysine labeling ratio R10:1” value: 3.64 for the first, 2.67 for the second.

Compared with “HEG1 (lysine site: K1178) (UniProt Q9ULI3)”, “F11R (lysine site: K47) (UniProt Q9Y624)” is higher in “lysine labeling ratio R10:1” value: 4.55 for the first, 5.07 for the second.

Going from “DSTN (lysine site: K92) (UniProt P60981)” to UniProt P61981 (lysine site: K10), the “lysine labeling ratio R10:1” value rises from 2.43 to 4.23.

Compared with “EEF2 (lysine site: K498) (UniProt P13639)”, “PRDX1 (lysine site: K197) (UniProt Q06830)” is lower in “lysine labeling ratio R10:1” value: 3.9 for the first, 2.6 for the second.

Compared with “BASP1 (lysine site: K149) (UniProt P80723)”, “ITGB1 (lysine site: K90) (UniProt P05556)” is lower in “lysine labeling ratio R10:1” value: 3.54 for the first, 3.53 for the second.

Compared with TXN (lysine site: K96) (UniProt P10599), “CCT8 (lysine site: K400) (UniProt P50990)” is higher in “lysine labeling ratio R10:1” value: 2.11 for the first, 4.01 for the second.
